Hsp70 activator = switches on Hsp70 transcription. HeLa Hsp70 promoter luciferase reporter, luminescence; scaled: vehicle 0, proteasome-inhibitor control 100%. AID 1203. activation, % at 10 µM. hit rate 0.04% among 200,000;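 active = activation above the mean across all tested compounds plus 3 SD, cutoff set per campaign, cut at about 5.5% in these data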;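 also: 100% = MG132 at 30 µM as the positive control and 0% = DMSO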
HSV augment = HSV replication enhancement; hit rate 0.005% among 220,000; AID 1956; maximum fold increase; HSV replication augmentation in cells, fold increase; in the data active = maximum fold increase above about 1.5; tested in PC3 cells
TNF necrop inh = blocks TNF-alpha induced death of Jurkat FADD-/- cells; Jurkat FADD-/- TNF necroptosis rescue, ATP luminescence, 24 h; 0 = TNF only, 100 = no-TNF cells; activation (protection from cell death), % at 10 µM; hit rate 0.068% among 220,000; AID 463075;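 active = activation, meaning protection from cell death, of at least 50% relative to plate controls; inactive = activation below 50%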;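 also: necroptosis triggered by 40 ng/mL TNF-alpha added together with compound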
L929 necroptosis = blocks zVAD induced death of L929 cells. L929 zVAD necroptosis rescue, ATP luminescence, 24 h; with zVAD 60 µM. viability rescue, % at 10 µM. hit rate 0.38% among 220,000. AID 1377;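 active = activation, scaled between plate controls, above about 75%, limit read from the data; inactive = activation under that limit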;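 also: 0% = zVAD with DMSO and 100% = DMSO alone without zVAD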
S1P4 antag = antagonists of human S1P4 receptor. O95977. AID 1510. inhibition, % at 4.98 µM. S1P4-expressing cells, antagonist mode, reporter read-out. hit rate 0.26% among 220,000; in the data active = inhibition above about 29%;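 also: 0% = wells stimulated with agonist and 100% = vehicle wells without agonist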
Target sequence (O95977 whole entry, looked up): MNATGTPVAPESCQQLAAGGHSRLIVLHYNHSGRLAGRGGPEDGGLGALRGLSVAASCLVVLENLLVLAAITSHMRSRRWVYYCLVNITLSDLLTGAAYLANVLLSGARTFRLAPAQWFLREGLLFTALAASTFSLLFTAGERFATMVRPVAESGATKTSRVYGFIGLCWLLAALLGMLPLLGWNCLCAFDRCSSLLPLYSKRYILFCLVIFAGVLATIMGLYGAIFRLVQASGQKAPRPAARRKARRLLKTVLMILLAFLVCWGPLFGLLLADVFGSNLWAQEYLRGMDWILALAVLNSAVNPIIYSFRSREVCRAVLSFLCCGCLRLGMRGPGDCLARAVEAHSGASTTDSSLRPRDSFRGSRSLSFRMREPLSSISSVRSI
S1P4 agonist = human S1P4 receptor agonism. hit rate 0.35% among 220,000. O95977. activation, % at 4.98 µM. S1P4-expressing cell line, agonist reporter assay. AID 1509; in the data active = activation above about 11%;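 also: 0% = DMSO vehicle and 100% = reference agonist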
Hsp70 act dose = activates Hsp70 transcription in dose response; hit rate 10% among 70; shares compounds with Hsp70 activator; calls only at 99 µM; HeLa hsp70.1pr-luc reporter, luciferase luminescence;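 active = over 50% activation at some tested dose; inactive = under 50% activation at every tested dose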
The depositor's hits bear a star; i = inactive; ? = inconclusive; / = no result shown; + = active, no number. Rows were chosen to be rich in hits. Some 1% of all compounds tested hit in one or more screens of this group.

SMILES	Hsp70 activator	HSV augment	TNF necrop inh	L929 necroptosis	S1P4 antag	S1P4 agonist	others
COc1ccc(NC(=O)/C(Cl)=C(/Cl)S(=O)Cc2ccccc2Cl)cn1 (stereo not drawn)	37*	/	-15	-4	102*	-6	Hsp70 act dose=i
COC(=O)NNC(=O)COc1cc(C)ccc1C	0	i	1	0	-11	0
CN(C)CCCN1C(=O)c2cccc3c([N+](=O)[O-])ccc(c23)C1=O	1	/	-27	15	92*	4
O=C(Nc1nccs1)c1ccc(Cl)s1	0	i	25	96*	-5	-1
Cn1c(N)c(C(=O)COC(=O)CCC2CCCCC2)c(=O)n(C)c1=O	0	i	1	3	-3	2
CC(Sc1nnc(NCc2ccccc2)s1)C(=O)Nc1ccc2c(c1)C(=O)c1ccccc1C2=O (stereo not drawn)	0	i	80*	4	-3	0
CC(C)(C)C(=O)N1CCc2cc(-c3csc(N)n3)ccc21	0	i	-1	2	-12	0
CC(=O)Nc1cc(OC(C)=O)c2nonc2c1OC(C)=O	0	i	-17	-1	109*	-3
N#CC1(NC(=O)CN2CCN(S(=O)(=O)c3ccccc3F)CC2)CCCC1	/	i	2	0	-30	2
O=C(NCC1COc2ccccc2O1)C1CCCN(S(=O)(=O)c2cnc[nH]2)C1 (stereo not drawn)	5.8*	i	1	2	-2	-1	Hsp70 act dose=i
Cc1ccccc1-n1c(SCC(=O)NC(N)=O)nc2sc(-c3ccccc3)cc2c1=O	-1	i	-2	0	-7	0
CC1C/C(=C/c2ccncc2)C(=O)/C(=C/c2ccncc2)C1 (stereo not drawn)	178*	i	6	2	15	-1	Hsp70 act dose=+
Cc1c(O)ccc(C(=O)CN2CCN(Cc3ccc4c(c3)OCO4)CC2)c1O	79*	i	2	0	-1	1	Hsp70 act dose=i
C/C=C1\COC(C(=O)NCCCN2CCCC2=O)(C(F)(F)F)C=C1C=C(C)C (stereo not drawn)	/	i	/	/	/	/
CC(=O)Nc1sc2c(c1-c1nc3ccccc3s1)CCN(C(C)C)C2	7.5*	/	-10	40	20	6	Hsp70 act dose=i
Cc1cccc(-c2noc(CCCC(=O)N3CCOCC3)n2)c1	15*	i	0	0	16	1	Hsp70 act dose=i
CN(C)/C=C1/NC(=S)NC1=O	6.1*	i	1	5	-4	-1	Hsp70 act dose=i
CCCNC(=O)Nc1cccc(NC(C)=O)c1	/	i	3	1	-18	1
Cc1cccc2[nH]c(SCC(=O)N3CCOCC3)nc12	0	i	-1	1	22	1
O=C(NC(=S)Nc1cccc(C(F)(F)F)c1)c1csnn1	0	i	-2	-1	11	-2
CS(=O)(=O)N1CCN(c2ccc(NC(=O)c3ccc([N+](=O)[O-])o3)cc2)CC1	8.1*	i	-4	2	28	-3	Hsp70 act dose=i
CC(C)(Sc1cc(C(C)(C)C)c(O)c(C(C)(C)C)c1)Sc1cc(C(C)(C)C)c(O)c(C(C)(C)C)c1	0	i	2	2	-19	49*
CC(NC(=O)c1ccc(N(C)C)cc1)C1CC2CCC1C2 (stereo not drawn)	0	/	1	0	34*	1
N#CC1=C(SCC(=O)Nc2nccs2)NC(=O)CC1c1ccccc1 (stereo not drawn)	0	i	75*	82*	-2	-3
CC(C)CCN(C(=S)Nc1cccc(F)c1)C1CCN(C(C)C)CC1	0	i	1	-1	6	0
SMILES	Hsp70 activator	HSV augment	TNF necrop inh	L929 necroptosis	S1P4 antag	S1P4 agonist	others
Cc1ccc(NC(=O)C2COc3ccccc3O2)nc1 (stereo not drawn)	0	i	89*	1	10	0
O=C(Nc1nc(-c2ccccn2)cs1)c1ccc(Cl)s1	0	i	-18	52	-11	-1
O=c1[nH]c(CSc2nc(-c3ccc(F)cc3)cs2)nc2ccccc12	0	i	3	2	-7	-1
COc1ccc(CCNc2nc(=S)[nH]c3cc(OC)c(OC)cc23)cc1OC	0	i	-2	82*	-15	0
O=C(Oc1ccc(F)cc1C(=O)/C=C/c1cccs1)c1cccc([N+](=O)[O-])c1	12*	i	-6	0	23	-1	Hsp70 act dose=i
O=C(NCc1ccccc1C(F)(F)F)C1CC(c2ccccc2[N+](=O)[O-])=NO1 (stereo not drawn)	0	i	-1	0	-24	0
CC1(C)Oc2ccc3ccc(=O)oc3c2-c2cn[nH]c21	0	i	-7	75*	-4	1
CCC(=O)N1c2ccccc2-c2nnc(SC)nc2OC1c1ccc(N(C)C)cc1 (stereo not drawn)	0	i	-11	/	-9	220*
CCn1c(NC(C)=O)nc2ccccc21	0	i	-2	1	-25	2
O=C(Nc1ccc(N2CCCC2)c(Cl)c1)c1ccc([N+](=O)[O-])o1	20*	i	-12	0	90*	-2	Hsp70 act dose=i
CC[n+]1c(/C=C2\Sc3ccccc3N2C)ccc2cccc(C)c21	8.9*	/	-17	23	-19	-1	Hsp70 act dose=i
c1ccc(-c2cnn3c(-c4ccccc4)c(-c4ccccc4)nc3n2)cc1	0	?	2	2	-1	1
NC(N)=NC(=S)Nc1ccc(Cl)cc1	/	i	-1	2	10	1
C#CCSc1n[nH]c(=O)n1-c1cccc(C(F)(F)F)c1	/	i	-1	0	-6	-1
COC(=O)c1ccc(CSc2n[nH]c(-c3ccccc3)n2)o1	0	i	2	1	-17	-1
Cc1oc(-c2cccc(Cl)c2)nc1CN1CCC(C(=O)NCCCN2CCCC2=O)CC1	0	i	-1	0	-16	1
Cc1ccc(S(=O)(=O)N(C)C)cc1NC(=O)CSc1nnnn1-c1ccc(O)cc1	/	i	9	75	1	0
C=C(C)COc1ccc(-c2nc(N)ncc2-c2ccc(OC)cc2)c(O)c1	0	i	-1	3	-27	1
CCN1C/C(=C/c2ccc(OC)c(O)c2)C(=O)/C(=C/c2ccc(OC)c(O)c2)C1	644*	i	-9	57	17	1	Hsp70 act dose=+
CCOC(=O)c1sc2nc(C)nc(Nc3ccccc3)c2c1C	5.7*	i	0	22	-8	1	Hsp70 act dose=i
COc1ccc(-c2nc3c(-c4ccccc4)cnn3cc2C)cc1F	0	i	51*	1	0	0
